Source: PubChem
GDH-TPI counter-1: GDH-TPI coupling enzyme inhibitors, primary screen, artefact control for M. tuberculosis FBA inhibitor project, biochemical, absorbance, full deck; hit rate 1.2% among 360,000; GDH-TPI coupled enzyme counterscreen, NADH absorbance; inhibition, % at 4.8 µM; in the data active = inhibition above about 30%
Autofluor counter: counter-screen for toxin protease inhibitors: compound fluorescence | compound autofluorescence counterscreen, microsphere flow cytometry; stronger effect = higher value | fluorescence intensity (concentration not given with the values) | hit rate 3.1% among 360,000; in the data active = fluorescence intensity above about 16000
BoNT-A LC inh2: BoNT/A light chain protease inhibitors, primary screen, biochemical, flow cytometry, MLPCN library. multiplex microsphere protease substrate cleavage. hit rate 0.17% among 360,000. inhibition, % at 10 µM. AID 588499, 2011
Mtb FBA inh: Mtb FBA enzyme inhibitors, primary screen, biochemical, fluorescence, strain H37Rv. Fructose-bisphosphate aldolase (Mycobacterium tuberculosis (strain ATCC 25618 / H37Rv)), …. purified M. tuberculosis FBA, fluorescence read-out. inhibition, % at 1 µM. hit rate 2.3% among 360,000. AID 588726, 2011; in the data active = inhibition above about 27%
BoNT F protease: BoNT/F light chain protease inhibitors, primary screen, biochemical, flow cytometry, MLPCN library. inhibition, % at 10 µM. Multiplex microsphere protease cleavage assay. Botulinum neurotoxin type F light chain protease (Clostridium botulinum). hit rate 0.22% among 360,000. AID 588497, 2011; in the data active = inhibition above about 35%, passing the limit was not always enough
Anthrax LF prot: Bacillus anthracis LF protease inhibitors, primary screen, biochemical, multiplex microsphere, MLPCN library | multiplex microsphere protease cleavage assay | Lethal factor (Bacillus anthracis), P15917 | inhibition, % at 10 µM | hit rate 0.12% among 360,000 | AID 588501, 2011
Target sequence (P15917 whole entry, looked up): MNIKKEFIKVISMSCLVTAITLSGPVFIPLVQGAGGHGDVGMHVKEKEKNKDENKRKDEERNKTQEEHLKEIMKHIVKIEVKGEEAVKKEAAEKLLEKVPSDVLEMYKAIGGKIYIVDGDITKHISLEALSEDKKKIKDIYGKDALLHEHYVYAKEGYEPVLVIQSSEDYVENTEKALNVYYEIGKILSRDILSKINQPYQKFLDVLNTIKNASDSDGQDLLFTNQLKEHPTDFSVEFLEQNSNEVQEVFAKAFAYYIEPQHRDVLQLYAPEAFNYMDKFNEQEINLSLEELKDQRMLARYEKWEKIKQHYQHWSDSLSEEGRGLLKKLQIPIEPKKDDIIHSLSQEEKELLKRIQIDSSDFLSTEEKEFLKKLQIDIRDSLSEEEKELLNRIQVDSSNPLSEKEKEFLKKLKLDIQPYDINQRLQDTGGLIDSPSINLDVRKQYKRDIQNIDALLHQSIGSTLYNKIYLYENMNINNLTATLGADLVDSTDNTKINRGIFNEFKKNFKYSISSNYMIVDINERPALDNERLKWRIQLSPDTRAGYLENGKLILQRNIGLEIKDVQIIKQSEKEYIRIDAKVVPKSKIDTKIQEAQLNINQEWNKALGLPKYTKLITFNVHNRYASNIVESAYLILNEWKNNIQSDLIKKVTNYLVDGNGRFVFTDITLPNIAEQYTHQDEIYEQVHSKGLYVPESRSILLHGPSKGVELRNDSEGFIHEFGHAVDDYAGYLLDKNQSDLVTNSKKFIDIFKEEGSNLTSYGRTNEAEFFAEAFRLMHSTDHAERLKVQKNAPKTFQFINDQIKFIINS
Mtb FBA inh conf: M. tuberculosis aldolase blockers, biochemical, fluorescence, strain H37Rv, confirmation; hit rate 78% among 5,600; purified M. tuberculosis FBA, fluorescence read-out; inhibition, % at 1 µM; shares compounds with Mtb FBA inh; in the data active = inhibition above about 27%
GDH-TPI counter-2: GDH-TPI coupling enzyme inhibitors, artefact control for M. tuberculosis FBA inhibitor project, biochemical, fluorescence, high throughput | hit rate 81% among 5,600 | inhibition, % at 1 µM | shares compounds with Mtb FBA inh | GDH-TPI coupled enzyme counterscreen; in the data active = inhibition above about 10%
Large screens that a line does not name were inactive (follow-up assays come after a bar, where shown). Shown are actives, neighbours in structure and some others; about 6.7% of the full set was active somewhere. Cut-off read from the data, not from the text of the source, unless noted: active = inhibition above about 30%; inconclusive = no clear call, values can overlap the other calls; inactive = below that.

c1ccc2c(c1)NC(c1ccncc1)n1c-2nc2ccccc21 (stereo unspecified)	Mtb FBA inh 56 | Mtb FBA inh conf inactive | GDH-TPI counter-2 inactive
COc1ccc(/C=N/n2c(=O)[nH]c3c([nH]c4ccc(C)cc43)c2=O)cc1CN1CCOCC1	Mtb FBA inh 93 | Mtb FBA inh conf 127 | GDH-TPI counter-2 101
CCN(CC)C(=O)Cn1cnc2c1c(=O)n(C)c(=O)n2C	none (no result: Autofluor counter, BoNT-A LC inh2, BoNT F protease, Anthrax LF prot)
CCCCCC(=O)Nc1c(-c2ccc(OC)cc2)c(=O)c2ccccc2n1C	Autofluor counter 21066, Mtb FBA inh 28 | Mtb FBA inh conf 128 | GDH-TPI counter-2 104
CCn1cc(C2C(C(=O)Nc3ccc(Br)cn3)=C(C)NC3=C2C(=O)CCC3)c(C)n1 (stereo unspecified)	Mtb FBA inh 33 | Mtb FBA inh conf 132 | GDH-TPI counter-2 94
Cc1ccc(C)c(S(=O)(=O)Nc2ccccc2C(=O)Nc2ccc(S(=O)(=O)Nc3ncccn3)cc2)c1	Mtb FBA inh 106 | Mtb FBA inh conf active | GDH-TPI counter-2 active
Cc1cccn2c(=O)c3cc(C(=O)NCC4CCCO4)c(=N)n(CCc4ccccc4)c3nc12 (stereo unspecified)	Mtb FBA inh 109 | Mtb FBA inh conf 76 | GDH-TPI counter-2 64
COc1ccc(-c2nc(CS(=O)CC(=O)N3CCOCC3)c(C)o2)cc1OC (stereo unspecified)	none
CC(=O)Oc1ccc2c(C)c(CC(=O)N3CCN(C(=O)C4COc5ccccc5O4)CC3)c(=O)oc2c1C (stereo unspecified)	Mtb FBA inh 43.6 | Mtb FBA inh conf inactive | GDH-TPI counter-2 inactive
N#CCC1c2ccccc2CCN1C(=O)Nc1ccc(Cl)cc1 (stereo unspecified)	none
Cc1ccc(C(=O)Nc2ccc3nccnc3c2)cc1	Mtb FBA inh 37 | Mtb FBA inh conf 44 | GDH-TPI counter-2 36
O=C(Nc1cccc2ccccc12)N1CCOCC1	Mtb FBA inh 45 | Mtb FBA inh conf 122 | GDH-TPI counter-2 88
CCOc1cc(C(=O)NC(C)c2ccncc2)cc(OCC)c1OCC (stereo unspecified)	none
COC(=O)c1cccc(C23CC4(C2)[C@H](CN(CC2CCCCC2)[C@@H]4c2ccccc2)C3c2ccccc2)c1 (stereo partly specified)	none
CCOc1ccc2oc(-c3ccccc3)c(C(=O)N(C)C)c2c1	Mtb FBA inh 49.7 | Mtb FBA inh conf inactive | GDH-TPI counter-2 inactive
CCCCc1nc2cc(C(=O)NC(C)c3cnn(C)c3)ccc2o1 (stereo unspecified)	none
COc1ccc(Cc2noc(CN3CCCN(Cc4ccc(F)cc4)CC3)n2)cc1OC	Mtb FBA inh 59 | Mtb FBA inh conf 58 | GDH-TPI counter-2 40
COCc1[nH]nc2c1C1(C(=O)Nc3ccc(F)cc31)C(C#N)=C(N)O2 (stereo unspecified)	none
CC1=CC(=O)C(C(C)C)=C/C1=N\OC(=O)c1cccc2nc(C)oc12	Mtb FBA inh 32 | Mtb FBA inh conf 69 | GDH-TPI counter-2 59
Cc1nc(-c2ccccc2)sc1C(=O)NN	none
Cc1c(Nc2c3ccccc3nc3ccccc23)c(=O)n(-c2ccccc2)n1C	Mtb FBA inh 109 | Mtb FBA inh conf inactive | GDH-TPI counter-2 inactive
Fc1ccc(CNc2cnccn2)cc1	Mtb FBA inh 71 | Mtb FBA inh conf inactive | GDH-TPI counter-2 inactive
O=C(Nc1cc(S(=O)(=O)Nc2ccccc2Cl)ccc1O)c1ccc(F)cc1F	none
O=C(CN1CCOCC1)Nc1nc(-c2ccc(Cl)cc2)cs1	none
O=C(NN1C(=O)C2C3C=CC(C3)C2C1=O)c1ccccc1 (stereo unspecified)	Mtb FBA inh 77.1 | Mtb FBA inh conf inactive | GDH-TPI counter-2 inactive
Cc1c(C(=O)O)oc2ccc(S(=O)(=O)N3CCCC3)cc12	none
Cc1cnc(C)c(N2CCC(C(=O)NCc3ccco3)CC2)n1	none
O=C1NCCN1Cc1ccccc1	none
COc1ccc(CNC(=O)c2c([S-])n(-c3ccc(C)cc3)c3cccc[n+]23)cc1	Mtb FBA inh 36 | Mtb FBA inh conf 70 | GDH-TPI counter-2 97
